# From the supplement of paper PMC6555819
# How the values were obtained:
# Experiment in all cases: PBM binding z-score (relative to random genomic background probes); higher = stronger binding; sequences stand for … in GC…GCGATTGACAGCGTAGAATGAAGG
# [1] = test system: FXR:RXRa (NR concentration 270 nM, RXRa partner concentration 90 nM)
# Procedure, shortened: (§1)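 Regression normalization was applied to scanned fluorescence from custom Agilent 4×180K protein-binding microarrays. Before scanning, arrays were incubated 1 h with ligand-free nuclear receptor dimers, and binding was detected with antibodies against each partner (one per run). Binding z-scores use the random background probes as reference.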
# [2] = test system: LXRa:RXRa (NR concentration 270 nM, RXRa partner concentration 90 nM)
# Procedure, shortened: as §1
# [3] = test system: LXRa homodimer (NR concentration 270 nM)
# Procedure, shortened: as §1
# [4] = test system: LXRb:RXRa (NR concentration 270 nM, RXRa partner concentration 90 nM)
# Procedure, shortened: as §1
# [5] = test system: LXRb homodimer (NR concentration 270 nM)
# Procedure, shortened: as §1
# [6] = test system: PPARa:RXRa (NR concentration 270 nM, RXRa partner concentration 90 nM)
# Procedure, shortened: as §1
# [7] = test system: PPARg:RXRa (NR concentration 180 nM, RXRa partner concentration 90 nM)
# Procedure, shortened: as §1
# [8] = test system: PPARg:RXRa 270nM:90nM, anti-RXR (NR concentration 270 nM, RXRa partner concentration 90 nM)
# Procedure, shortened: as §1
# [9] = test system: PPARg:RXRa 30nM:10nM, anti-RXR (NR concentration 30 nM, RXRa partner concentration 10 nM)
# Procedure, shortened: as §1
# [10] = test system: PPARg:RXRa 90nM:30nM, anti-RXR (NR concentration 90 nM, RXRa partner concentration 30 nM)
# Procedure, shortened: as §1
Sequence,PBM binding z-score [1],PBM binding z-score [2],PBM binding z-score [3],PBM binding z-score [4],PBM binding z-score [5],PBM binding z-score [6],PBM binding z-score [7],PBM binding z-score [8],PBM binding z-score [9],PBM binding z-score [10]
CCTTACGGGTCACGAGGATATAGCACGACGAGCG,6.44,4.11,0.0313,3.62,-0.175,5.81,6.65,6.23,2.94,4.99
TAGAGTAGGTTAGGGGCATTCAGAATGGCGTCGA,0.854,0.929,0.289,1.66,2.45,2.24,2.29,3.01,1.48,2.6
AGTCCAAGTTCATCTAGGTAACGTAAGATATGCT,3.42,3.23,1.19,1.62,0.287,2.59,1.45,1.61,0.523,0.991
ACTAGTTGGCCAGCTGAGGTCACACACAATTCGG,2.99,2.85,1.49,3.25,-0.00517,3.54,1.55,1.67,0.296,1.05
TCTATTAGTTGAAGGGCAACCGCCGAGTCCGTTT,0.913,0.871,0.578,0.586,0.231,0.935,-0.454,2.19,3.81,2.91
AGAACGAGGGCAATGAGTTTATAGCACGGGTGGC,0.163,0.317,-0.472,-0.145,-0.322,1.25,1.55,0.876,0.119,0.36
CCGTCTGGGGCAAAGGTTACCATACTCAGTACGA,1.5,1.57,-0.23,2.15,-0.982,4.92,10.4,8.97,9.6,10.6
GCTTACGGGTCAAATGTTATAGCATGAATAGAAT,6.7,4.31,0.0219,4.11,0.827,5.85,6.74,6.08,3.81,5.84
CAGACTAGGTCACCGGAAGGTCAAAGTCCGCATG,5.95,5.63,4.26,5.14,0.786,5.42,7.82,7.03,3.63,6.35
AATACAAGGTCACTAGGCCAGAGTAGGTACGAAT,7.35,6.14,4.32,4.79,2.19,6.29,8.24,6.63,3.8,6.05
GCTAGTAGTTGAAAGGGCAACCGAATGATTCTCG,0.181,0.507,0.0629,0.605,-0.496,2.52,4.19,5.71,4.3,5.8
TCGATTAGGTTACCAATGGGGCATTCAGCTTTCT,0.297,1.49,-0.396,1.29,-0.254,1.21,-0.163,1.5,2.68,2.26
CTCGAAAGGTCGATTGAGGTGAGTATACGGATAA,4.35,3.38,-0.0633,2.93,0.38,4.12,1.66,2.47,0.642,1.43
TGAATGAGGTTATAAGATCAGGGGACGTTGCAAA,1.42,1.51,-0.106,1.61,0.309,2.73,1.65,1.96,0.887,1.28
TTACCAAGGTGCAGGTCGTTGATCCCTCTGTAGA,0.967,1.17,0.154,0.819,-0.626,0.827,-0.238,0.806,0.416,0.733
ACTAGCAGGCCAAGGGGCACTCAAGATTAGTCCG,-0.336,-0.192,-0.413,0.0457,-0.63,1.63,4.11,4.46,2.5,4.64
CAAACTAGGTCACTGAGGTCAAAGTCCGTGCGTA,6.44,5.9,5.56,5.66,1.56,6.2,9.39,7.91,5.72,7.61
CCTACTGGGCCATCAGGGCATTGATATCAACGTT,-0.583,-0.856,-0.715,-0.817,-0.886,0.0503,1.16,1.68,-0.00697,0.846
ACTATTAGTTGACTTAGGGCAACCGGTACGACGC,0.0418,0.216,0.333,0.0684,0.939,0.187,0.638,0.108,0.302,0.142
TCTTGTAGATCAGCAGGTTAAGAAAGCTGGCCAA,-0.00874,0.161,-0.357,0.167,-0.4,0.684,-0.446,1.3,2.21,1.66
CCTACTTGGTCAAGGTCACACACGCTATAGGTAC,4.25,4.24,2.32,4.05,1.7,4.33,3.75,3.87,1.38,2.72
ATCTCTAGGTAACCAAGTTGAGTGAATGCCGAAC,0.189,0.0773,0.252,0.0776,0.391,0.54,0.337,0.316,-0.0449,0.238

Sequence,PBM binding z-score [1],PBM binding z-score [2],PBM binding z-score [3],PBM binding z-score [4],PBM binding z-score [5],PBM binding z-score [6],PBM binding z-score [7],PBM binding z-score [8],PBM binding z-score [9],PBM binding z-score [10]
TCATATAGGTAACCAGGTGAAAGTCCGTAAGTTA,0.67,0.846,0.139,1.04,0.073,2.95,4.7,4.35,4.08,4.4
AGAACGAGGGCAATGAGTTGATAGCGCGGGTGGC,0.136,0.127,-0.734,-0.343,-0.754,1.25,0.897,0.618,-0.31,0.0829
TCATATAAGTAAAGGTGAAAGTCGAACGATATGA,1,1.25,-0.151,1.26,-0.205,2.77,1.98,2.93,3.99,3.46
TAGCATAGGTCATTCAGGGGCCAGTATAGAAAGC,6.82,5.38,1.82,4.56,1.73,5.15,3.49,4.27,1.5,3.18
GCTAGTTGGTCAGTAAAAGGTCACAAACCGGTCG,3.06,3.78,3.4,3.99,0.763,4.53,2.59,4.01,2.23,3.46
AGAATGAGGTTAAGATCGGGGAAACAGAATACAT,2.13,4.69,-0.244,2.3,0.08,3.65,2.06,2.53,0.954,1.75
ACTAGCAGGCCAAGTTTGGGTCACTCCAACAAAG,0.154,0.00504,-0.19,0.664,-0.49,1.18,-0.0331,-0.0928,-0.803,-0.387
TCATATAGGGAAACAGGTGAAAGTCCGTAAGTTA,1.01,1.04,0.121,1.11,-0.148,1.74,1.69,3.03,4.32,3.7
ATATGTAGGTTATGGGGTCATTCAGTTTGCGCAT,5.54,5.12,3.61,5.55,2.36,5.91,8.65,7.03,5.67,7.31
AGTCAAAGTTCACTAGCTAACGTAAGATTCAGCT,4.87,4.82,2.93,3.04,1.11,3.91,5.29,5.49,2.82,4.54
TCATATAGGTCAAGGTGAAAGTCGAACGATATGA,6.5,4.65,0.783,3.73,0.775,6.15,8.55,7.65,6.25,7.63
AGACCGAGGGCACGCTGAGTTGATAGCAGAGTAG,0.748,0.67,-0.437,0.0788,-0.999,1.56,0.962,0.775,-0.337,0.0427
CCTGCTAGGTCAATGGTAAGCTAAAGCAGCTCGC,2.96,2.11,-0.107,1.19,-0.205,2.84,2.52,2.98,0.395,2.09
TCTAGTTGGTCACGTAGGTCACACACGACGGGTA,2.06,1.85,1.01,2,0.514,2.78,2.17,3.05,3.43,3.35
AGAACGAGGGCACGCTGGGTTGATAGCAGAGTAG,1.04,0.969,-0.399,0.12,-0.802,2.11,2.01,1.91,0.228,1.15
TTACCAAGGTGATAGGTCGTTGATGCACGCCTTG,0.534,0.702,-0.126,0.514,-0.482,2.84,4.06,5.47,3.82,5.61
CCTCGGAGTACAGAAGGTCAGAGCTGTCCGCTTT,1.75,3.22,1.46,1.54,-0.164,2.02,-0.0233,0.921,-0.606,0.4
CAAACTAGGTCAAGTGGTCAAAGTCCGCTTCCCG,4.81,3.79,1.15,2.42,0.597,5.45,8.38,7.13,5.18,6.97
GCTTACGGGTCAACGGTTATAGCATGAATAGAAT,5.44,3.55,-0.033,3.68,-0.198,5.55,6.07,5.8,3.19,5.2
ACTAGCAGGCCAAGTGTCACTCAAGATTAGTCCG,-0.202,-0.345,-0.396,-0.372,-0.742,1.37,1.95,3.56,1.36,2.95
ACTGGCAGGCCAAGGGTCACTCAAGATTAGTCCG,2.36,2.55,-0.0676,2.36,-0.732,3.88,5.21,5.21,3.1,5.1
AATACAGTGTCACTAGGCCAGAGTAGGTACGAAT,-0.0447,0.0759,-0.316,-0.0896,-0.131,1.44,1.82,1.52,0.462,0.705
